Assay results from PubChem BioAssay (Tox21).
Calls of active or inactive are those of the source. The call rests on the fitted dose curve; in most records, active means well fitted curve in the direction sought with a large enough effect in the repeat runs; inconclusive means weak or mixed curves; inactive means flat fitted curve, though single readings scatter.

Assay: qHTS assay to test for compound auto fluorescence at 460 nm (blue) in HEK293 cell free culture (AID 720681)
Details: cell-free medium, autofluorescence 405/460 nm (blue); series mostly up to 91.3 µM; fluorescence, % of fluorescent control: at the top concentration
Source text: U.S. Tox21 Program National Center for Advancing Translational Sciences [NCATS] NIH Chemical Genomics Center [NCGC] U.S. Environmental Protection Agency [EPA] National Institutes of Environmental Health Sciences [NIEHS] National Toxicology Program [NTP] U.S. Food and Drug Administration [FDA] Tox21 Assay Overview: Compound auto fluorescence often interferes with screening of the compound library against various biological targets and signaling pathways. Some of these compounds may have fluorophoric properties. Such properties may interfere with the assay outputs resulting in false positives and/or negatives. To decrease such complications and ensure the compound activities are relevant in terms of biological response, the Tox21 10K compound library was screened for auto fluorescence. From the fluorophores used as reporter signals in our screening assays, the auto fluorescence equivalencies of compounds against three fluorophores have been evaluated: Triamterene, Fluorescein and Rose Bengal sodium for blue, green and red fluorescence, respectively. The fluorescence intensities were measured using Excitation/Emission wavelengths at 405/460nm, 485/535nm and 540/590nm for blue, green and red labels, respectively. This assay includes the blue fluorescence data.
Tox21 Assay Protocol Summary: 5 uL of culture medium (DMEM containing 10% FBS) per well was dispensed into black wall/clear bottom 1536-well plates using a Multidrop Combi Dispenser (ThermoFisher Scientific, Waltham, MA). After 23 nL compound or DMSO vehicle was transferred into assay plate by a pintool work station (Kalypsys, San Diego, CA), fluorescence intensities in the assay plates were measured by an Envision (PerkinElmer, Shelton, CT) plate reader using three labels for measuring blue, green and red fluorescence at […] 460, 535 and 590nm respectively.
On the % scale 0 is the no-effect control and ±100 the full control effect; potency means the concentration at half of the fitted maximal effect.

SMILES	fluorescence, % of fluorescent control	Potency
CN/C(=N\[N+](=O)[O-])NCc1cnc(Cl)s1	0.0276% (inactive)	
O.O.O.O=C([O-])[C@H]([O-])[C@@H]([O-])C(=O)[O-].O=C([O-])[C@H]([O-])[C@@H]([O-])C(=O)[O-].[K+].[K+].[Sb+3].[Sb+3]	-0.142% (inactive)	
CN=C=O	-0.0114% [at 95.7 µM] (inactive)	
CC(=O)[O-].CC(=O)[O-].[Co+2]	0.028% (inactive)	
CCOC(=O)Cc1ccccc1	-0.0651% (inactive)	
Nc1cc(Cl)ccc1Cl	0.0853% (inactive)	
CC(C)=CCN1CC[C@@]2(C)c3cc(O)ccc3C[C@@H]1[C@@H]2C	-0.13% (inactive)	
C=Cc1cccc(CCl)c1	0.0968% [at 203 µM] (inactive)	
CCCC[N+]1(C)CCCC1 (tested in a mixture with another compound)	-0.281% [at 95.7 µM] (inactive)	
CCC1COC(Cn2cncn2)(c2ccc(Cl)cc2Cl)O1 (stereo not given)	0.149% (inactive)	
CNC(=O)/C=C(\C)OP(=O)(OC)OC	-0.029% (inactive)	
N#Cc1ccc(N(CC(N)=O)CC(F)(F)F)cc1C(F)(F)F	-0.082% (inactive)	
CCN(CC)Cc1nccn1-c1ccc([N+](=O)[O-])cc1C(=O)c1ccccc1Cl	0% [at 46 µM] (inactive)	
COc1ccc2c3c1O[C@H]1[C@H](O)CC[C@H]4[C@@H](C2)N(C)CC[C@@]341	-0.0265% (inactive)	
ClC1(Cl)C2(Cl)C3(Cl)C4(Cl)C(Cl)(Cl)C5(Cl)C3(Cl)C1(Cl)C5(Cl)C24Cl (stereo not given)	0.0456% (inactive)	
[Cl-].[Cl-].[Sn+2]	0.0347% (inactive)	
CCOP(=O)(Sc1ccccc1)Sc1ccccc1	-0.262% (inactive)	
Oc1cc(Cl)cc(Cl)c1	-0.223% (inactive)	
CCO/N=C(\CC)C1=C(O)CC(c2c(C)cc(C)cc2C)CC1=O (stereo not given)	0.268% (inactive)	
CC(C)C(Br)C(=O)NC(N)=O (stereo not given)	-0.0817% [at 46 µM] (inactive)	

SMILES	fluorescence, % of fluorescent control	Potency
CCC[CH2][Sn]([CH2]CCC)([CH2]CCC)[CH2]CCC	0.13% (inactive)	
O=C(O)[C@H](O)[C@@H](O)C(=O)O	0.0216% (inactive)	
CCCCCON=O	0.128% (inactive)	
O=[N+]([O-])c1cccc2cccc([N+](=O)[O-])c12	-0.153% (inactive)	
Oc1ccc([C@H]2CNCc3c2ccc(O)c3O)cc1O	0.828% [at 46 µM] (inactive)	
CCCCCCCc1ccc(O)cc1	-0.0326% (inactive)	
O=[N+]([O-])C(Br)Br	0.016% (inactive)	
CCn1cc[n+](C)c1 (tested in a mixture with another compound)	-0.0212% (inactive)	
CSC1=N[C@@](C)(c2ccccc2)C(=O)N1Nc1ccccc1	-0.0355% (inactive)	
C[C@]12C/C(=C/O)C(=O)C[C@@H]1CC[C@@H]1[C@@H]2CC[C@@]2(C)[C@H]1CC[C@]2(C)O		inactive
CN(C)c1ccc(N)cc1	-0.0216% (inactive)	
O=[N+]([O-])c1ccc(Cl)c(Cl)c1Cl	-0.251% (inactive)	
CCC(C)Br (stereo not given)	-0.131% [at 95.7 µM] (inactive)	
CC[C@]1(O)CC[C@H]2[C@@H]3CCC4=CCCC[C@@H]4[C@H]3CC[C@@]21C	-0.079% [at 46 µM] (inactive)	
CCN(CC)C(=S)S		inactive
CCNS(=O)(=O)C(F)(F)C(F)(F)C(F)(F)C(F)(F)C(F)(F)C(F)(F)C(F)(F)C(F)(F)F	-0.0173% (inactive)	
Cc1c([N+](=O)[O-])cc2c(c1[N+](=O)[O-])C(C)(C)CC2(C)C	0.0843% (inactive)	
COc1nc(C)nc(NC(=O)NS(=O)(=O)c2ccccc2Cl)n1	-0.0135% (inactive)	
N#Cc1c2ccccc2cc2ccccc12		2510 nM (active)
CCN(CC)CCN1C(=O)CN=C(c2ccccc2F)c2cc(Cl)ccc21	-0.119% [at 46 µM] (inactive)	
